Experimental data published in PubChem BioAssay (NCATS).
“And” between values parts separate entries of the source, which are not always exact repeats. Equal entries are not always repeated. Results filed as inconclusive are left out. Entries that show only a call come without a potency. The source made the active and inactive calls. Calls come from the whole dose curve; as a rule, active = well fitted curve in the direction sought with a large enough effect; inconclusive = small, poorly fitted or top-dose-only effect, or another doubt; inactive = no such curve, though single readings can be large; an effect the other way counts as inactive or inconclusive.

What was measured:
[1] = Primary qHTS for small molecule stabilizers of the endoplasmic reticulum resident proteome: Secreted ER Calcium Modulated Protein (SERCaMP) assay (AID 1508630); conditions: SH-SY5Y GLuc-SERCaMP (Gaussia luciferase released on ER calcium loss) secretion, thapsigargin, luminescence; series mostly up to 38.4 µM
In short: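 GLuc-SERCaMP-expressing SH-SY5Y cells, pretreated 16 h with compound, are challenged with thapsigargin to empty ER calcium stores; after 4 h, coelenterazine is added directly to the medium and luminescence is imaged.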

[2] = Primary qHTS for inhibitors of nuclear receptor binding SET domain protein 2 (NSD2) in an isogenic RCH-ACV NSD2 p.E1099K mutant (9B) (AID 1645876); conditions: RCH-ACV NSD2 E1099K (9B) viability, CellTiter-Glo, 72 h; series mostly up to 44.9 µM; note: nearly all actives have a fitted effect of over 70% in size; note: potency is the fitted concentration of half-maximal effect
[3] = Primary qHTS for inhibitors of nuclear receptor binding SET domain protein 2 (NSD2) in an RCH-ACV wild type WT cells (2C) (AID 1645877); conditions: RCH-ACV (leukaemia line) NSD2 WT (2C) viability, CellTiter-Glo, 72 h; series mostly up to 44.9 µM; note: nearly all actives have a fitted effect of over 70% in size; note: potency is the fitted concentration of half-maximal effect

| SMILES | Potency [1] | Potency [2] | Potency [3] |
| --- | --- | --- | --- |
| COc1cc(OC2CCN(C)CC2)ccc1Nc1ncc2c(n1)n(C1CCCC1)c(=O)n2C | inactive | 5.25 µM (active) | 3.72 µM (active) |
| O=C1CCC[C@@H]2[C@H]3CCC[N+]4([O-])CCC[C@@H](CN12)[C@@H]34 (stereo not given in full) | inactive | inactive | inactive |
| Cc1cc(Nc2ncnc3ccc(-c4ccc(CNCCS(C)(=O)=O)o4)cc23)ccc1Oc1ccn2ncnc2c1 | inactive | 16.3 µM (active) and 16.6 µM (active) | 10.3 µM (active) and 14.8 µM (active) |
| CCN(CC)CCNC(=O)c1ccc2nc(-c3ccccc3)c(-c3ccc(CN4CCC(n5c(=O)[nH]c6ccccc65)CC4)cc3)nc2c1 | inactive | 2.58 µM (active) and 3.32 µM (active) | 2.58 µM (active) and 4.17 µM (active) |
| O=c1[nH]c(=O)n(C2CCCO2)cc1F (stereo not given) | inactive | inactive | inactive |
| CN1CCN(c2cc(C(=O)Nc3ccc4c(c3)-c3c(c(C(N)=O)nn3-c3ccc(F)cc3)CC4)c(Cl)cn2)CC1 | inactive | 7.42 µM (active) | 8.33 µM (active) |
| COC(=O)Nc1nc2ccc(C(=O)c3ccc(F)cc3)cc2[nH]1 | inactive | 1.29 µM (active) and 468 nM (active) |  |
| C[C@@]12O[C@@H](C[C@]1(O)CO)n1c3ccccc3c3c4c(c5c6ccccc6n2c5c31)CNC4=O | inactive | 0.0661 µM (active) |  |
| Nc1nc(-c2nn(Cc3ccccc3F)c3ncccc23)nc(N)c1N1CCOCC1 | inactive | inactive | inactive |
